Test results from PMC11062922 (Nature Chemical Biology, 2023).
Like-named read-outs stand apart in the source and are kept apart here.

How the values were obtained:
Parameters in all cases: species or system human, MV4-11 + K-562 + COLO205 + SK-N-BE2 + OVCAR-8
DCTPP1 = details: read-out: apparent Kd, n = 1
MAP2K5 = details: read-out: apparent Kd, n = 1
PI4KA = details: read-out: apparent Kd, n = 1
COX5A = details: read-out: apparent Kd, n = 1
CSNK1G1 = details: read-out: apparent Kd, n = 1
MERTK = details: read-out: apparent Kd, compound concentrations: 100 nM and 1000 nM (sheet 'Samples'), n = 1
TAOK1 = details: read-out: apparent Kd, n = 1
AKT1 = details: read-out: apparent Kd, compound concentrations: 100 nM and 1000 nM (sheet 'Samples'), n = 1
NQO1 = details: read-out: apparent Kd, n = 1
NTRK1 = details: read-out: apparent Kd, n = 1
PRKCI = details: read-out: apparent Kd, n = 1
MAPK11 = details: read-out: apparent Kd, n = 1
PIM1 = details: read-out: apparent Kd, n = 1
SYK = details: read-out: apparent Kd, n = 1
IRAK1 = details: read-out: apparent Kd; compound concentrations:100 nM and 1000 nM (sheet 'Samples'); n = 1
RPS6KA5 = details: read-out: apparent Kd, n = 1
PRKDC = details: read-out: apparent Kd; compound concentrations: 100 nM and 1000 nM (sheet 'Samples'), CATDS: 3.7580559894827101E-2; n = 1
[1] = compound concentrations:100 nM and 1000 nM (sheet 'Samples')

Cc1cccc(Nc2nc(N[C@H]3CCNC3)ncc2C(N)=O)c1.Cl [GSK2197149A]
potency estimated from few doses (DCTPP1; [1]): 1150 nM | potency estimated from few doses (MAP2K5; [1]): 1170 nM | potency estimated from few doses (PI4KA; [1]): 1420 nM

O=C(O)C(F)(F)F.O=C(O)C(F)(F)F.O=c1[nH]ccc2nc(N[C@@H]3CCCNC3)nc(Nc3ccc(S(=O)(=O)N4CCOCC4)cc3)c12.O=c1[nH]ccc2nc(N[C@@H]3CCCNC3)nc(Nc3ccc(S(=O)(=O)N4CCOCC4)cc3)c12 [GSK2177277A]
potency estimated from few doses (COX5A; compound concentrations: 100 nM and 1000 nM (sheet 'Samples'), CATDS: 6.6138643227552996E-3): 1310 nM | potency estimated from few doses (CSNK1G1; compound concentrations: 100 nM and 1000 nM (sheet 'Samples'), CATDS: 7.1909422101758503E-3): 882 nM | potency estimated from few doses (MAP2K5; compound concentrations: 100 nM and 1000 nM (sheet 'Samples'), CATDS: 1.4569473169207601E-2): 103 nM | potency estimated from few doses (MERTK; CATDS: 1.1592861489919001E-2): 181 nM | potency estimated from few doses (TAOK1; compound concentrations: 100 nM and 1000 nM (sheet 'Samples'), CATDS: 1.8448588679872001E-2): 61.9 nM

Cc1ccccc1C1=C(c2cn(C)c3ccccc23)C(=O)NC1=O [RO0317612-000]
potency estimated from few doses (COX5A; compound concentrations: 100 nM and 1000 nM (sheet 'Samples'), CATDS: 0.16821535460753201): 767 nM

NC(=O)c1cc(-c2ccccc2)cc2c(C3CCNCC3)c[nH]c12 [GSK301362A]
potency estimated from few doses (TAOK1; [1]): 1500 nM

c1cnn2ncc(-c3ccnc(Nc4ccc5c(c4)OCCO5)n3)c2c1 [GW806290X]
potency estimated from few doses (AKT1; CATDS: 2.02119935433384E-2): 1930 nM | potency estimated from few doses (NQO1; compound concentrations: 100 nM and 1000 nM (sheet 'Samples'), CATDS: 2.4144843754049801E-2): 1040 nM

COc1cc[nH]c1/C=C1\C(=O)Nc2ccc(F)c(C#CC3(O)CCNCC3)c21.Cl [RO0282986-001]
potency estimated from few doses (NTRK1; compound concentrations: 100 nM and 1000 nM (sheet 'Samples'), CATDS: 9.7350807133640294E-3): 1470 nM

O=C(O)C(F)(F)F.O=c1[nH]ccc2nc(N[C@@H]3CCNC3)nc(Nc3cc(Cl)cc(Cl)c3)c12 [GSK2188764A]
potency estimated from few doses (MAP2K5; [1]): 207 nM

Cl.Cl.NC(CNC(=O)c1cc(Br)c(-c2ccnc3[nH]ccc23)s1)c1ccccc1.NC(CNC(=O)c1cc(Br)c(-c2ccnc3[nH]ccc23)s1)c1ccccc1 (stereo not shown) [GSK1322949A]
potency estimated from few doses (NTRK1; compound concentrations: 100 nM and 1000 nM (sheet 'Samples'), CATDS: 2.41440168152992E-2): 2140 nM | potency estimated from few doses (PRKCI; compound concentrations: 100 nM and 1000 nM (sheet 'Samples'), CATDS: 2.43099453780894E-2): 2100 nM

CNc1cc(-c2ccc3c(N)n[nH]c3c2)nc(N)n1 [GSK2224810A]
potency estimated from few doses (CSNK1G1; [1]): 2200 nM | potency estimated from few doses (NQO1; [1]): 1440 nM

CCn1c(-c2cccnc2O)nc2cnccc21 [SB-736715]
potency estimated from few doses (AKT1; CATDS: 1.3570938887082299E-2): 1610 nM | potency estimated from few doses (CSNK1G1; compound concentrations: 100 nM and 1000 nM (sheet 'Samples'), CATDS: 1.6371117072737501E-2): 1080 nM | potency estimated from few doses (MAPK11; compound concentrations: 100 nM and 1000 nM (sheet 'Samples'), CATDS: 1.30714391114645E-2): 1760 nM | potency estimated from few doses (PI4KA; compound concentrations: 100 nM and 1000 nM (sheet 'Samples'), CATDS: 1.5744300181729402E-2): 1170 nM | potency estimated from few doses (PIM1; compound concentrations: 100 nM and 1000 nM (sheet 'Samples'), CATDS: 1.79844140695006E-2): 909 nM | potency estimated from few doses (PRKCI; compound concentrations: 100 nM and 1000 nM (sheet 'Samples'), CATDS: 1.2421041550088101E-2): 2000 nM | potency estimated from few doses (SYK; compound concentrations: 100 nM and 1000 nM (sheet 'Samples'), CATDS: 1.27185371688364E-2): 1880 nM

CC(C)Oc1ccc2c(-c3ccnc(Nc4ccc(N5CCN(C)CC5)cc4)n3)cnn2n1 [GW696155X]
potency estimated from few doses (IRAK1): 769 nM | potency estimated from few doses (TAOK1; [1]): 1580 nM

CS(=O)(=O)CCn1c(=O)c(Oc2ccc(F)cc2F)cc2cnc(NC3CCOCC3)nc21 [RO5027956-000]
potency estimated from few doses (MAPK11; [1]): 1730 nM

NCC(NC(=O)c1cc(-c2cn[nH]c2)c(-c2ccnc3[nH]ccc23)s1)c1ccccc1.NCC(NC(=O)c1cc(-c2cn[nH]c2)c(-c2ccnc3[nH]ccc23)s1)c1ccccc1.O=C(O)C(F)(F)F.O=C(O)C(F)(F)F (stereo not shown) [GSK1325775A]
potency estimated from few doses (PI4KA; compound concentrations: 100 nM and 1000 nM (sheet 'Samples'), CATDS: 3.4236292814805502E-2): 1310 nM

O=C(O)C(F)(F)F.O=c1[nH]ccc2nc(N[C@@H]3CCNC3)nc(Nc3ccc4c(c3)S(=O)(=O)CC4)c12 [GSK2181306A]
potency estimated from few doses (CSNK1G1; compound concentrations: 100 nM and 1000 nM (sheet 'Samples'), CATDS: 8.6672996654843307E-3): 1380 nM | potency estimated from few doses (MAP2K5; compound concentrations: 100 nM and 1000 nM (sheet 'Samples'), CATDS: 1.2089918500056101E-2): 509 nM | potency estimated from few doses (RPS6KA5; compound concentrations: 100 nM and 1000 nM (sheet 'Samples'), CATDS: 8.4236521656491804E-3): 1550 nM | potency estimated from few doses (SYK; compound concentrations: 100 nM and 1000 nM (sheet 'Samples'), CATDS: 8.7741915408421998E-3): 1320 nM

CCN(CC)Cc1ccc(Nc2nccc(-c3cnn4ncccc34)n2)cc1 [GW780056X]
potency estimated from few doses (NTRK1; compound concentrations: 100 nM and 1000 nM (sheet 'Samples'), CATDS: 2.09044703121741E-2): 1140 nM

c1ccc(-c2n[nH]cc2Nc2ccnc3ccccc23)nc1 [GW694077X]
potency estimated from few doses (DCTPP1; compound concentrations: 100 nM and 1000 nM (sheet 'Samples'), CATDS: 2.52871729428043E-2): 1400 nM

CN[C@H](C#Cc1c(F)ccc2c1/C(=C/c1[nH]ccc1OC)C(=O)N2)CO.Cl [RO0283049-001]
potency estimated from few doses (NTRK1; compound concentrations: 100 nM and 1000 nM (sheet 'Samples'), CATDS: 2.3877325037377599E-2): 949 nM

Cc1occc1-c1nc(N)c(OC[C@@H](N)Cc2c[nH]c3ccccc23)cc1-c1cc2c(C)n[nH]c2cn1 [GSK1660450B]
potency estimated from few doses (COX5A; [1]): 824 nM | potency estimated from few doses (CSNK1G1; [1]): 1340 nM | potency estimated from few doses (PIM1; [1]): 92.7 nM | potency estimated from few doses (TAOK1; [1]): 12 nM

COc1cc[nH]c1/C=C1\C(=O)Nc2ccc(F)c(C#C[C@@H](O)[C@@H](N)[C@@H](C)O)c21 [RO0283120-000]
potency estimated from few doses (NTRK1; [1]): 1430 nM

COc1cc[nH]c1/C=C1\C(=O)Nc2ccc([N+](=O)[O-])c(N3CC[C@@H](O)C3)c21 [RO0504985-000]
potency estimated from few doses (NTRK1; compound concentrations: 100 nM and 1000 nM (sheet 'Samples'), CATDS: 3.6845933962960403E-2): 886 nM

CCn1c(-c2nonc2N)nc2cncc(Br)c21 [SB-738004]
potency estimated from few doses (PRKCI; [1]): 483 nM

Cl.Cl.NC[C@H](CC1CCCCC1)NC(=O)c1ccc(-c2ccnc3[nH]ccc23)s1.NC[C@H](CC1CCCCC1)NC(=O)c1ccc(-c2ccnc3[nH]ccc23)s1 [GSK1581428A]
potency estimated from few doses (RPS6KA5; [1]): 1340 nM

CCC(CC)(CC)n1cnc2c(N)ncnc21 [SKF-97620]
potency estimated from few doses (PI4KA; compound concentrations: 100 nM and 1000 nM (sheet 'Samples'), CATDS: 3.8493630683817899E-2): 553 nM | potency estimated from few doses (PRKDC): 583 nM

Nc1nc(-c2ccc3c(N)n[nH]c3c2)cc(N2CCCC(NC(=O)c3ccccc3)C2)n1 (stereo not shown) [GSK2286775B]
potency estimated from few doses (NQO1; [1]): 1370 nM

Cn1cc(C2=C(c3c(S(C)=O)n(C)c4ccccc34)C(=O)NC2=O)c2ccccc21 (stereo not shown) [RO0317379-000]
potency estimated from few doses (MERTK; CATDS: 0.152685994301652): 590 nM

O=C(Nc1n[nH]c2nc(-c3ccccc3O)ccc12)C1CC1 [SB-711880]
potency estimated from few doses (SYK; [1]): 1760 nM

Nc1nccc(-c2ccc3c(N)n[nH]c3c2)n1 [GSK1034945A]
potency estimated from few doses (PRKCI; [1]): 1240 nM

Cc1cc(NC(=O)c2cccc(NC(=O)/C=C/CN(C)C)c2)ccc1Nc1nccc(-c2cccnc2)n1 [JNK-IN-7]
potency estimated from few doses (IRAK1): 111 nM

Cl.Cl.NCC(NC(=O)c1cc(-c2ccnc3[nH]ccc23)cs1)c1ccccc1.NCC(NC(=O)c1cc(-c2ccnc3[nH]ccc23)cs1)c1ccccc1 (stereo not shown) [GSK1229959A]
potency estimated from few doses (RPS6KA5; compound concentrations: 100 nM and 1000 nM (sheet 'Samples'), CATDS: 1.83168013487864E-2): 1240 nM

CCn1c(-c2nonc2N)nc2cncc(C(=O)N3CC[C@H](N)C3)c21.Cl [SB-772077-B]
potency estimated from few doses (PIM1; [1]): 30.8 nM | potency estimated from few doses (PRKCI; [1]): 606 nM | potency estimated from few doses (RPS6KA5; [1]): 48.3 nM

CN(C)C(=O)/C(C#N)=C/c1ccc(-c2nc3cnc4[nH]ccc4c3n2C2CCCCC2)o1 [FM-381]
potency estimated from few doses (COX5A; [1]): 756 nM

Nc1nc(-c2ccc3c(N)n[nH]c3c2)cc(N2CCCCC2)n1 [GSK2228768A]
potency estimated from few doses (COX5A; [1]): 1060 nM | potency estimated from few doses (DCTPP1; [1]): 1720 nM
